Screening results as filed in PubChem BioAssay.
Most compounds without a hit are left out; they make up all but 6.5% or so of the library.
FMDV antiviral: High Throughput Screening for Foot and Mouth Disease Virus Antivirals; Potency, µM (top dose mostly 57.9 µM), for the others: at the highest dose activity change, negative = inhibition, hits mostly inhibitors; FMDV antiviral cell-based qHTS; actives 1.2% (n = 410,000); calls by dose curve; tested in HEK293T cells; further: read-out not given here; potency means the concentration at half of the fitted maximal effect; nearly all actives have a fitted effect of over 45% in size
Vaccinia mCherry: qHTS for Stage-Specific Inhibitors of Vaccinia Orthopoxvirus: mCherry Reporter Primary qHTS | Vaccinia virus mCherry reporter infection, fluorescence | Potency, µM (doses to about 36.5 µM), inactives show at the highest dose activity change, negative = inhibition, hits mostly inhibitors | actives 0.63% (n = 310,000) | AID 720579, 2013; calls by dose curve; tested in A549 cells; further: potency means the concentration at half of the fitted maximal effect; nearly all actives have a fitted effect of over 35% in size
LASV entry inh: qHTS for Inhibitors of binding or entry into cells for Lassa Virus | Lassa virus pseudotype entry inhibition, cell reporter | Potency, µM (titrated, usually from 37.9 µM), inactives show top-dose activity change, negative = inhibition, actives largely listed as inhibitors | actives 1.2% (n = 300,000) | AID 540256, 2011; calls by dose curve; tested in HEK293 cells; further: potency means the concentration at half of the fitted maximal effect; nearly all actives have a fitted effect of over 50% in size
HCMV inh: qHTS Assay for inhibitors of the human cytomegalovirus (HCMV). HFF cells, HCMV-luciferase reporter, 72 h; active compounds read low. activity change, negative = inhibition, % at 57.5 µM. actives 4.5% (n = 410,000). AID 1259415, 2018; in the data active means activity change below about -60%; inconclusive means no clear call, values can overlap the other calls; inactive means above about -39%
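Two compound doses tested in HFFs infected with HCMV-luciferase, MOI 1 PFU/cell, 72 h at 37C. Lysate luminescence read with OneGlo; data normalized against buffer-only and 10uM Salinomycin inhibitor controls.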
Vaccinia Venus: qHTS for Stage-Specific Inhibitors of Vaccinia Orthopoxvirus: Venus Reporter Primary qHTS; actives 0.46% (n = 330,000); AID 720580, 2013; Potency, µM (highest dose often 36.5 µM), inactives show at the highest dose activity change, negative = inhibition, hits mostly inhibitors; Vaccinia virus Venus reporter expression, fluorescence; calls by dose curve; tested in A549 cells; further: potency means the concentration at half of the fitted maximal effect; nearly all actives have a fitted effect of over 30% in size
MARV entry inh: qHTS for inhibitors of binding or entry into cells for Marburg Virus. Marburg virus pseudotyped entry inhibition, cell reporter. Potency, µM (titrated, usually from 37.8 µM), for the others: at the top dose activity change, negative = inhibition, usual class: inhibitors. actives 1.8% (n = 300,000). AID 540276, 2011; calls by dose curve; tested in HEK293 cells; further: potency means the concentration at half of the fitted maximal effect
The depositor's hits bear a star; i = inactive; ? = inconclusive; / = not tested or not shown; + = active, no number; [ ] = remark or other dose. On the % scale 0 is the no-effect control and ±100 the full control effect.

SMILES | FMDV antiviral | Vaccinia mCherry | LASV entry inh | HCMV inh | Vaccinia Venus | MARV entry inh
COc1ccc(C(=O)C2CCCN(Cc3cnc(N4CCOCC4)s3)C2)cc1F (centres undefined) | ? | -4.3% | -25.5% | 5.0 | -3.1% | ?
CCNc1sc(C(=O)c2cccs2)c(N)c1-c1nc2ccccc2s1 | 4.4% | -19.1% | ? | -80.4* | -17.6% | ?
COC(=O)c1ccc(NC(=O)c2ccccc2OCC(=O)Nc2ccc(Br)cc2)cc1 | / | -26.7% | / | / | ? | /
CCc1ccc(Nc2n[n+](-c3ccccc3)c(-c3ccc(OCc4ccccc4)cc3)s2)cc1 | -1.3% | i | / | -96.4* | ? | /
Cc1ccc2oc(-c3ccc(Cl)c(NC(=O)c4cc5ccccc5o4)c3)nc2c1 | 54.2% | -4.1% | ? | 70.2 | 2.7% | ?
Cc1ccccc1Cn1c2ccccc2c2cnn(CC(=O)NCCc3ccccc3)c(=O)c21 | 7.8% | -21.6% | 18.0%[46.1 µM] | -96.3* | -14.8% | ?
CCOc1ccc(-c2nnc(SCC(=O)Nc3ccc4c(c3)c3ccccc3n4CC)n2N)cc1 | -23.3% | / | ? | -60.8* | / | 11.6µM*
O=C(NNc1c2ccccc2nc2ccccc12)c1ccc(O)cc1 | -4.6% | / | ? | ? | / | 5.8µM*
Cc1cnc(C)c(-c2cccc3c2OC(CNC(=O)CN2C(=O)c4ccccc4C2=O)C3)n1 (centres undefined) | 0.6% | i | / | / | -14.1% | /
Cc1ccccc1Cn1c2ccccc2c2cnn(CC(=O)NC(C)CCc3ccccc3)c(=O)c21 (centres undefined) | -20.4% | -10.0% | ? | -75.2* | -13.3% | 6.2%[46.1 µM]
Nc1ncnc2c1nc(Br)n2C1O[C@H]2COP(=O)(O)O[C@@H]2C1O (some centres undefined) | / | / | / | / | / | 3.16µM*
COc1ccc(C#Cc2ccc([C@H]3[C@H](CO)N4CCCCN(S(=O)(=O)c5cn(C)cn5)C[C@@H]34)cc2)cc1 | / | / | / | 22.4 | / | /
Cn1c2ccccc2c2cc(/C=N/NC(=O)c3cc(O)ccc3O)ccc21 | 20µM* | -1.3% | ? | 16.0 | ? | -7.6%
O=C(Nc1ccccc1)Nc1ccc(Br)c(Cl)c1 | 10.3% | ? | -30.0% | -98.3* | ? | -33.6%
CC(NC(=O)C1CCN(S(=O)(=O)c2cccc3nonc23)CC1)c1ccccc1 (centres undefined) | 13.2% | -13.5% | -12.0%[46.1 µM] | -88.0* | -15.5% | -13.3%[46.1 µM]
CC(=O)Nc1cc2oc3ccccc3c2cc1[N+](=O)[O-] | 40.4% | -6.4% | 0.8% | -83.8* | -5.9% | 2.6%
Cc1cc[n+](CCC2CCCCC2)cc1 | / | -16.6% | / | / | ? | /
CC(=O)c1c(C)[nH]c(C(=O)OCC(=O)Nc2cc(C(F)(F)F)ccc2N2CCOCC2)c1C | -5.7% | / | 22.4µM* | -14.8 | -14.3% | ?
CCn1c2ccccc2c2cc(/C=N/NC(=O)c3ccncc3)ccc21 | -22.7% | ? | 5.62µM* | 6.0 | -26.7% | ?
COc1c(O)cc2oc3cc(O)c(CC=C(C)C)c(O)c3c(=O)c2c1CC=C(C)C | -11.1% | ? | / | / | -29.1% | /
CCCSc1nc(N)nc2c1ncn2C1OC(CO)C(O)C1O (centres undefined) | -2.4% | i | ? | -70.0* | -13.8% | 8.2%[46.1 µM]
O=C(Nc1ccc(-c2cn3c(n2)SCC3)cc1)c1ccc2ccccc2n1 | 25.1µM* | -11.1% | ? | 9.6 | -16.0% | ?
O=c1[nH][nH]c(C(F)(F)F)c1C=Nc1ccccc1 | -0.2% | / | 3.6% | -6.9 | / | -10.5%
NC(N)=N/N=C(\N=Nc1ccccc1)c1cccc2cccnc12 | -1.5% | -27.0% | 1.5% | 11.2 | -16.7% | 6.0%
COCCN1C(=O)C2=C(C1=O)C1N(C)c3ccccc3[C@@]13C[C@@H](CO)N(C(=O)c1ccc(Br)cc1)C3=N2 (some centres undefined) | / | / | ? | / | / | -7.4%[14.2 µM]
Cc1c(C(=O)OC(C)C)sc(NC(=O)C2c3ccccc3Oc3ccccc32)c1C(=O)OC(C)C | 5.2% | -29.6% | -20.6%[46.1 µM] | -2.7 | -21.0% | ?
